Measured values taken from PMC6212790, “How bacterial xenogeneic silencer rok distinguishes foreign from self DNA in its resident genome”.
The full ranking holds about 33,000 sequences; the median of “e-score” is about -0.038, and the highest 2% start at about 0.33. Shown is part of a subset that was picked to be rich in the highest values.

target: T1, GST-Rok-C97-191 (Bacillus subtilis subsp. subtilis str. …, UniProt O34857 97-191); assay: protein binding microarray; Rok is a gene silencer of Bacillus subtilis; high values mean tight binding; conditions: protein: recombinant; tags: GST (pTH5325, pDEST15-Magic modified); dsDNA, one strand shown
T1 sequence: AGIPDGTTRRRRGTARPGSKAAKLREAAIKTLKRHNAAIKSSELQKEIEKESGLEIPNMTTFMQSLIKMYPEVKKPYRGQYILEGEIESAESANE
Method in brief: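 Each has a 25-mer constant primer and a 35-mer variable part from a de Bruijn sequence of order 10, covering every non-palindromic 8-mer at least 32 times (palindromic 16). Preference for each 8-mer is given as a rank-based, unitless enrichment score (E-score). Its range runs from 0.5 (most favored) to −0.5 (most disfavored).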

Sequence | binding signal [E-score]
AAATAGTT | 0.406
GATCAATA | 0.0798
AAAGGATG | -0.047
CATCTATA | 0.201
CTACTATC | 0.344
AAGGTAGT | 0.33
GGCTAGAC | -0.152
CTGTACAA | 0.0696
TAATATAA | 0.309
CATATGGA | 0.0214
GTAGTGCA | 0.015
GTCTACTA | 0.29
CAAATTAG | 0.044
GGTAGTTA | 0.4
ATTCCGGC | 0.0407
CGTAGAAG | 0.0648
AACTACAG | 0.327
TGCGCTAA | -0.0024
AGGTAGAA | 0.433
GGCAAGTA | 0.0714
AGTAGATA | 0.456
ATATACTG | 0.365
ATAGTGTG | 0.0365
AGAAGTAT | 0.292
CAAGTATA | 0.251

Sequence | binding signal [E-score]
CAATTATA | 0.291
CTAGTTGC | 0.23
AGTCCAAT | -0.0629
TAAATATA | 0.378
TTATCCAA | 0.108
ACTAAAAA | 0.26
CGATAGAC | 0.063
GATCCAAC | -0.164
CAAACTTA | 0.101
ACTAAATG | 0.226
ATTAATAC | 0.335
AAGACCAA | -0.0146
GACTCGTA | -0.148
AAATAGCC | 0.0812
GTATCGTA | 0.268
CCCTTCGC | -0.198
AAATTCTA | 0.379
GTACTTAA | 0.314
GAGTACTA | 0.0418
ATTACTAA | 0.326
GTCAGGAC | -0.147
TTAACTAA | 0.235
AGCTGAAC | -0.0772
CATTCATA | 0.181
CAACGGCA | -0.159

Sequence | binding signal [E-score]
ATAACTAA | 0.249
ATATAGTC | 0.225
AATATGTA | 0.375
CTACTTAA | 0.387
ACAAAGTA | 0.275
ATTAACTG | 0.214
CCATCAGA | -0.0159
ATAACTAT | 0.383
ATAGGTAA | 0.225
TTAATTAA | 0.346
AGATATAC | 0.221
ACAATATG | 0.146
CTACATAC | 0.274
ACACTACG | -0.0248
TTATAAAA | 0.218
ATTGGTAC | 0.278
CACTTGGC | -0.143
AACTGAAC | 0.106
AGTAGTGA | 0.121
TGGAGGAA | -0.00731
AAAATATC | 0.186
CCATATTA | 0.121
CAATTGTG | 0.0188
GCTTATAA | 0.101
AGCTTCTG | -0.0648

Sequence | binding signal [E-score]
CTAGCAAC | 0.222
GGTAATTA | 0.395
AACTACGA | 0.283
GTAGTAAC | 0.307
CTAGTTCC | 0.262
TAGTTTAA | 0.345
ATGTATAA | 0.364
ACTAATAG | 0.292
GGTAAAAA | 0.379
CCCACTAG | 0.0169
CACTACTG | 0.0489
CAATACCG | 0.121
CCAGGCCG | -0.0324
CACTACCA | 0.0866
TAATGGTA | 0.325
CGTACGTA | 0.05
AAAATACC | 0.357
CCTATCTA | 0.319
ACGAGCAG | -0.19
TGACTCCA | -0.0987
ATTGTCCG | -0.0512
ACTACTCA | 0.265
AGATTCGA | 0.104
CTCTCTAC | 0.064
ATTGATAG | 0.348

Sequence | binding signal [E-score]
TCGCCCAA | -0.12
CCGGACCG | -0.0456
GCGTGAGA | -0.00817
CTAGTATA | 0.37
CTAAATAC | 0.287
CGGTCCAG | -0.196
ATTGACCG | -0.00184
CTAAGATA | 0.213
GAGCTTAC | -0.189
ACTATTAG | 0.263
CATAGATA | 0.297
GGAAACCA | -0.105
AACTACAA | 0.348
ACACTACT | 0.18
AGTTGCCA | 0.0801
ACTAGTCT | 0.215
ACTATTAA | 0.302
ACTACAAG | 0.137
AAATACCG | 0.37
AATCCATG | -0.019
TCTATGCA | 0.172
GCGTCCAA | -0.0249
AATACTCG | 0.0344
AGATATTG | 0.186
GCCTTCGC | -0.0744

Sequence | binding signal [E-score]
CGACATGC | -0.104
AACACATG | 0.0194
ACAATTTG | 0.104
AATGATGC | 0.103
GAACGTCA | -0.14
GATAATAA | 0.174
ATAGTAAA | 0.357
AGGGACCA | -0.0833
AAGAAGTG | 0.201
CGTACTAG | 0.0424
AGTTAGAT | 0.196
GAGATGAA | -0.0161
CGCTTAGA | -0.0215
ATCTATAG | 0.295
GTACCTAC | 0.349
ATAGTAGC | 0.378
CCTATATC | 0.0424
CAATAGTC | 0.0177
CATTAACC | -0.0128
AGATAGTG | 0.174
ACACGTGT | 0.00499
GAAATCTC | 0.209
GAATAGTA | 0.325
TATCAATA | 0.331
AACTATAG | 0.327

Sequence | binding signal [E-score]
ACTAGTCG | 0.181
AACACCCA | -0.114
CCGGCAAG | -0.0857
AGCAGTAT | 0.0236
ATCAACCA | -0.0125
ATTATATA | 0.446
AATTACCA | 0.33
ATCTAGTG | 0.364
GATAAATA | 0.323
CATACTAG | 0.285
ACTACGAC | 0.0766
CAAACTAA | 0.374
CTGAAGGA | -0.156
CTCTACGA | 0.107
AAGAACTT | -0.176
GCCCTGTA | -0.192
AAGCGGAC | -0.0303
GGCTTCTA | 0.11
GTATATTA | 0.371
GGGTAGTA | 0.3
GTAAACGA | -0.119
CATGGTTA | 0.0882
ACTGTTGC | 0.119
ACTACTAT | 0.46
GGTACAAA | 0.216

Sequence | binding signal [E-score]
GGCATTCA | -0.0675
AACTAGCA | 0.346
AAAACTAT | 0.415
CTATACTA | 0.301
TAATTAGA | 0.324
AGTAGAAC | 0.234
TTGTAAAA | 0.265
GATTTGCC | -0.0374
TCGAGGCA | 0.00484
AAATACAG | 0.123
ATGCCCTA | -0.00598
TAGATCAA | 0.156
ACTTATAT | 0.29
AAAGTACA | 0.366
TACTGTAA | 0.323
AACTAATT | 0.344
AAAGTTCT | 0.145
GTTTAGTA | 0.31
ATGAAAGC | -0.0998
GATAGTAA | 0.367
CGTCGAAA | 0.106
TTACATAA | 0.288
GGTAACTA | 0.336
CAACTAGC | 0.214
ATGATAGC | 0.15

Sequence | binding signal [E-score]
AACTAAAG | -0.0536
CATAGTTA | 0.275
ATGCTATA | 0.35
CTATACAA | 0.3
ATCCAGCG | -0.106
AAAATGTG | 0.218
CTGCAACA | 0.0545
TAAATGCA | 0.289
AATGTATG | 0.309
GTAGTTAA | 0.405
ATATAAAT | 0.419
GAGCTTGA | -0.0815
CCTAATCC | 0.0562
CAGGTCTC | -0.144
CAATAGTG | 0.236
ATGCCCGA | -0.167
CTGAAAAG | 0.0606
CAAATACC | 0.114
CACGGAAG | 0.00148
